Among the test systems are DU-145 prostate; K-562 leukemia; MALME-3M melanoma; MDA-MB-231 breast; RXF 393 renal; SF-268 CNS; SF-295 CNS; SF-539 CNS; UACC-257 melanoma; M14 melanoma; HCT-15 colon; HT29 colon; SNB-75 CNS; SNB-19 CNS; U251 CNS; PC-3 prostate; SK-MEL-5 melanoma; UACC-62 melanoma; LOX IMVI melanoma; SK-MEL-28 melanoma.
Common to all, as to experiment: NCI-60 one-dose screen, 48 h (100 = growth as untreated, 0 = no growth, -100 = all killed)
What all share (conditions): 10 µM unless noted

About 83,000 compounds went through this panel and 20% of them were active in at least one assay; those are over-represented in the sample as a whole.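 Cell lines were cultured in 96-well plates, exposed to a single compound concentration, and assessed for percent growth 48 hours later.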 Values without a mark were called inactive. Calls of active or inactive are those of the source. Rule for the calls: active = growth percent below 10; inactive = the rest.

In PubChem BioAssay (NCI) one finds growth data, which are given here for eight compounds.

As to `Cc1ccc(-c2nc(N3CCN(CC(=O)Nc4ccc(Cl)c(C(F)(F)F)c4)CC3)c3ccccc3n2)cc1`, the growth was 105% in the assay with DU-145 prostate; 69% with K-562 leukemia; 106% in the assay with MALME-3M melanoma; 90.7% in the assay on MDA-MB-231 breast; 80.5% in the assay with RXF 393 renal; 81.6% in the assay on SF-268 CNS. Further, the growth in the assay on SF-295 CNS is 104%; in the assay on SF-539 CNS, 95.9%; in the assay on UACC-257 melanoma it was 94.5%; in the assay with M14 melanoma it was 95.7%; in the assay on HCT-15 colon, 79.1%; in the assay with HT29 colon, 89.8%. Also, the growth is 81.2% in the assay on SNB-75 CNS; 98.8% in the assay with SNB-19 CNS; 93.2% in the assay with U251 CNS; 79.1% in the assay with PC-3 prostate; 103% in the assay on SK-MEL-5 melanoma; 83% in the assay on UACC-62 melanoma. For the same compound, the growth in the assay with LOX IMVI melanoma is 92.1%; in the assay with SK-MEL-28 melanoma, 105%.
`CCOC(=O)c1sc2ncc(-c3ccc(OC)cc3)n2c1C`: the growth in the assay on DU-145 prostate was 105%; in the assay with K-562 leukemia it was 91.2%; in the assay with MALME-3M melanoma, 101%; with MDA-MB-231 breast it was 92.4%; in the assay on RXF 393 renal, 111%; with SF-268 CNS, 98.1%. Further, the growth was 96.4% with SF-295 CNS; 91.8% in the assay on SF-539 CNS; 105% in the assay on UACC-257 melanoma; 95.3% in the assay on M14 melanoma; 90.2% in the assay on HCT-15 colon; 102% in the assay with HT29 colon. The growth with SNB-75 CNS is 92%; in the assay with SNB-19 CNS, 92.4%; in the assay on U251 CNS, 105%; with PC-3 prostate, 92.1%; with SK-MEL-5 melanoma, 94.3%; in the assay with UACC-62 melanoma it was 78.6%. The growth in the assay on LOX IMVI melanoma is 93.4%; in the assay with SK-MEL-28 melanoma, 106%.
Regarding `COc1ccc2c(c1)/C(=C/c1sc(=S)n(Cc3ccco3)c1O)C=N2`, the growth was 33.5% in the assay with DU-145 prostate; 15.8% in the assay with K-562 leukemia; 49.1% in the assay with MALME-3M melanoma; 56.5% with MDA-MB-231 breast; 48.7% with RXF 393 renal; 52.8% in the assay with SF-268 CNS. Besides, the growth in the assay on SF-295 CNS was 27.8%; in the assay on SF-539 CNS it was 11.2%; with UACC-257 melanoma, 61.3%; in the assay on M14 melanoma, 11.8%; with HCT-15 colon it was 17.8%; in the assay with HT29 colon, 15.8%. The growth was 1.19% (active) in the assay with SNB-75 CNS; 44.5% in the assay on SNB-19 CNS; 37% in the assay with U251 CNS; 61.6% in the assay on PC-3 prostate; 52.2% with SK-MEL-5 melanoma; 38.9% with UACC-62 melanoma. Further, the growth with LOX IMVI melanoma was 35.9%; in the assay on SK-MEL-28 melanoma, 47.4%.
For `C[C@H]1[C@H]2[C@H]3CC[C@@H]4[C@@]5(C)CC[C@H](O)C(C)(C)[C@@H]5CC[C@@]4(C)[C@]3(C)CC[C@]23CO[C@]1(C)[C@@H](C(=O)/C=C\c1cccnc1)C3`, the growth was 73.9% with DU-145 prostate; 18% in the assay with K-562 leukemia; 54.4% in the assay with MALME-3M melanoma; 82.1% in the assay with MDA-MB-231 breast; 75.2% with RXF 393 renal; 81.9% in the assay on SF-268 CNS. Also, the growth was 79.9% in the assay with SF-295 CNS; 77.8% in the assay on SF-539 CNS; 49.3% in the assay on UACC-257 melanoma; 60.8% in the assay with M14 melanoma; 38.5% in the assay with HCT-15 colon; 99.5% in the assay on HT29 colon. Moreover, the growth with SNB-75 CNS is 72.8%; with SNB-19 CNS it was 71.6%; with U251 CNS, 58.6%; in the assay on PC-3 prostate, 21.3%; with SK-MEL-5 melanoma, 37%; with UACC-62 melanoma, 41.5%. The growth was 51.5% with LOX IMVI melanoma and 66.2% with SK-MEL-28 melanoma.
For the compound `CCc1cccc2c1S/C(=C/c1ccc(Cl)cc1)C2=O`, the growth with DU-145 prostate was 107%; in the assay on K-562 leukemia it was 80.1%; in the assay with MALME-3M melanoma, 87.5%; in the assay on MDA-MB-231 breast it was 87.6%; in the assay with RXF 393 renal, 105%; in the assay with SF-268 CNS it was 93%. In addition, the growth with SF-295 CNS was 96.7%; with SF-539 CNS, 89.1%; in the assay on UACC-257 melanoma, 105%; with M14 melanoma, 99.1%; with HCT-15 colon, 92.5%; in the assay with HT29 colon it was 105%. Moreover, the growth with SNB-75 CNS is 73.3%; in the assay on SNB-19 CNS, 95.1%; with U251 CNS it was 99.2%; in the assay with PC-3 prostate it was 88.6%; in the assay with SK-MEL-5 melanoma it was 99.4%; in the assay with UACC-62 melanoma, 88.6%. For the same compound, the growth with LOX IMVI melanoma is 93.8%; in the assay with SK-MEL-28 melanoma, 110%.
Consider `CC(C)n1cnc2c(Nc3cccc(Cl)c3)nc(N[C@H]3CCCC[C@@H]3N)nc21`, for which the growth was 49.7% in the assay on DU-145 prostate; 35.5% in the assay on K-562 leukemia; 45.5% in the assay on MALME-3M melanoma; 32.6% in the assay on MDA-MB-231 breast; 53.2% with RXF 393 renal; 46.5% with SF-268 CNS. Moreover, the growth in the assay with SF-295 CNS was 76.3%; in the assay with SF-539 CNS, 71.3%; in the assay on UACC-257 melanoma, 64.1%; with M14 melanoma, 40.9%; in the assay with HCT-15 colon, 58.1%; with HT29 colon, 11.3%. The growth with SNB-75 CNS is 32.8%; in the assay with SNB-19 CNS, 59.7%; with U251 CNS, 57.3%; in the assay on PC-3 prostate it was 54.3%; in the assay on SK-MEL-5 melanoma, 53.3%; with UACC-62 melanoma, 68.3%. For the same compound, the growth in the assay on LOX IMVI melanoma was 45.2%; in the assay on SK-MEL-28 melanoma it was 61.7%.
Turning to `CC1=NN(c2ccc(S(=O)(=O)O)cc2)C(=O)C1N=Nc1ccc(-c2ccc(N=Nc3ccc(OS(=O)(=O)c4ccc(C)cc4)cc3)c(S(=O)(=O)O)c2)cc1` (stereo not given), the growth in the assay on DU-145 prostate was 107%; in the assay on K-562 leukemia, 94.4%; in the assay with MALME-3M melanoma, 108%; in the assay on MDA-MB-231 breast it was 97.1%; in the assay with RXF 393 renal, 61.7%; with SF-268 CNS, 100%. Moreover, the growth was 77.5% in the assay on SF-295 CNS; 85.1% with SF-539 CNS; 104% in the assay on UACC-257 melanoma; 103% in the assay on M14 melanoma; 82.8% in the assay on HCT-15 colon; 93.3% in the assay on HT29 colon. The growth was 78.8% in the assay on SNB-75 CNS; 104% in the assay with SNB-19 CNS; 96.2% with U251 CNS; 86.3% in the assay with PC-3 prostate; 104% in the assay with SK-MEL-5 melanoma; 92% in the assay with UACC-62 melanoma. The growth is 69.4% with LOX IMVI melanoma and 103% in the assay with SK-MEL-28 melanoma.
In the case of `C=C1CC[C@H](C(C)C)[C@@H]2[C@H]1[C@H]1CC(=C)[C@@H](O)CC[C@@](C)(O)[C@@H]2O1`, the growth was 102% with DU-145 prostate; 97.8% in the assay with K-562 leukemia; 98% in the assay on MALME-3M melanoma; 105% in the assay with MDA-MB-231 breast; 108% with RXF 393 renal; 94.7% in the assay with SF-268 CNS. The growth with SF-295 CNS was 98.4%; in the assay on SF-539 CNS it was 98.1%; in the assay on UACC-257 melanoma it was 86.2%; with M14 melanoma, 98.6%; with HCT-15 colon, 107%; with HT29 colon, 101%. The growth in the assay on SNB-75 CNS is 88.1%; in the assay on SNB-19 CNS it was 91.5%; with U251 CNS it was 106%; with PC-3 prostate, 89.9%; in the assay with SK-MEL-5 melanoma it was 100%; in the assay on UACC-62 melanoma, 92.8%. The results for the growth with LOX IMVI melanoma and with SK-MEL-28 melanoma were 93.8% and 105%, respectively.
